Reference: PubChem BioAssay AID977607 (Broad Institute, 2014)
Among all 1,500 compounds or so, about 460 (31%) were called active. About 1% were inconclusive and are not listed.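 How the source made its calls: active means curve reaches 40% activation over neutral controls at an AC40 no higher than the top valid tested concentration; inconclusive means no clear call, values can overlap the other calls; inactive means signal moving opposite to the expected increase, and the rest.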 A selection follows. Entries with a potency or affinity are not part of this list.

test: GLuc-reported insulin release enhancers, glucose-stimulated beta cells – cell-based, INS-1E, Gaussia luciferase, luminescence, cherry-pick, set 2, dose response (AID 977607); conditions: INS-1E GLuc insulin secretion reporter, 2-3 h, hits give high values; at 35 µM, 100% = signal doubled over neutral wells unless noted;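 further: 0% = median of the plate neutral control wells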

Max activation, inactive:
CCCn1c(O)c(N=NC(=O)c2cccnc2)c2cc(Br)ccc21 -23%
Cc1cc(=O)n(Cc2ccccc2)c2ccccc12 22.3%
Cc1ccc(S(=O)(=O)Nc2nc(C)cc(NN)n2)cc1 -19.8% [at 0.015 µM, 100% = signal doubled over neutral wells]
COc1ccc(N/C=C/C(=O)c2ccc(Cl)cc2)cc1 -21.2% [at 0.42 µM, 100% = signal doubled over neutral wells]
Cc1c(C)c2c(OCC(=O)O)cc3c(c2oc1=O)CCC(C)(C)O3 -24.4% [at 0.135 µM, 100% = signal doubled over neutral wells]
COc1cc2c(cc1OC)C(Cc1ccc(O)cc1)NCC2 (stereo not drawn) 24.7% [at 0.0016 µM, 100% = signal doubled over neutral wells]
COc1cc2c(cc1OC)C(Cc1ccc(O)cc1)N(C)CC2 (stereo not drawn) -15.9% [at 0.0016 µM, 100% = signal doubled over neutral wells]
O=C(NCCC1CCCCN1S(=O)(=O)c1ccc(F)cc1)C(=O)NCc1cccnc1 (stereo not drawn) -23.5% [at 1.2 µM, 100% = signal doubled over neutral wells]
COc1ccc2oc(-c3ccncc3)cc(=O)c2c1 16.4%
COc1ccc(C(=O)Cc2cc3cccc(OC)c3oc2=O)cc1 -21.5% [at 0.0016 µM, 100% = signal doubled over neutral wells]
O=C(NCc1ccccn1)c1ccccc1OCc1ccc(Cl)cc1Cl -25.4%
COc1ccc2oc(=O)c(C(=O)NCc3ccccn3)cc2c1 -9.33% [at 1.2 µM, 100% = signal doubled over neutral wells]
COc1ccc(Cc2nnc(-c3ccccc3)o2)cc1 24.7% [at 0.42 µM, 100% = signal doubled over neutral wells]
COc1cc(CN(C)c2ccc(S(=O)(=O)N3CCCC3)cn2)ccc1OC(F)F -33.3% [at 11 µM, 100% = signal doubled over neutral wells]
CCN1CCN(CC(=O)Nc2ccc(C(C)=O)cc2)CC1 -17% [at 1.2 µM, 100% = signal doubled over neutral wells]
O=C(NC(=S)Nc1cccc2[nH]ncc12)c1ccccc1 -16.1% [at 1.2 µM, 100% = signal doubled over neutral wells]
COc1ccc(C(=O)/C=C2/c3ccccc3CC(C)(C)N2C)cc1OC -35.3% [at 1.2 µM, 100% = signal doubled over neutral wells]
COc1ccc(C(=O)c2sc(Nc3ccccc3)nc2N)cc1OC 39.1% [at 3.8 µM, 100% = signal doubled over neutral wells]
CC(C)COC(=O)N1C[C@H](O)C[C@H]1C(=O)Nc1ccc(Cl)cc1 -12.6% [at 0.015 µM, 100% = signal doubled over neutral wells]
Cc1ccc(-c2nc3c(=O)n(C)c4ccccc4c3o2)cc1 27.7% [at 0.42 µM, 100% = signal doubled over neutral wells]
O=C(Nc1ccc2oc(-c3cccnc3)nc2c1)c1ccc2c(c1)OCCO2 21%
O=C(Nc1ccc(NC(=O)c2cccs2)cc1)c1ccc2c(c1)OCO2 -18.9% [at 3.8 µM, 100% = signal doubled over neutral wells]
CN1CCCCCC1C(=O)N1CCC(N2CCC(C(=O)N3CCOCC3)CC2)CC1 (stereo not drawn) -16.3%
O=C(Nc1nnc(-c2ccc(F)cc2)s1)C1CCN(S(=O)(=O)c2ccc(Cl)cc2)CC1 18.7%
CCOC(=O)c1ccc(S(=O)(=O)N2CCC(C(=O)Nc3nnc(C)o3)CC2)cc1 -12.8% [at 0.0016 µM, 100% = signal doubled over neutral wells]
COc1ccccc1N(CC(=O)NCC1CCCO1)C(=O)CNS(=O)(=O)c1ccc(Cl)cc1 (stereo not drawn) -20% [at 0.42 µM, 100% = signal doubled over neutral wells]
Fc1ccccc1-c1nnc2ccc3ccccc3n12 -19.8% [at 0.135 µM, 100% = signal doubled over neutral wells]
C[C@@H]1CN([C@H](C)CO)C(=O)CCCn2nncc2CO[C@H]1CN(C)C(=O)Nc1ccnc(N2CCOCC2)c1 -14% [at 0.015 µM, 100% = signal doubled over neutral wells]
COc1ccc(C(=O)Nc2ccccc2C(=O)NCC2CCCO2)cc1 (stereo not drawn) 6.34%
COc1ccc(NC(=O)C2(c3ccc(NC(=O)c4ccc(OC)cc4)cc3)CCCC2)cc1 -18.4% [at 0.005 µM, 100% = signal doubled over neutral wells]
COc1ccc(CCN2CC(=O)NC(=O)C2)cc1OC -13.9% [at 3.8 µM, 100% = signal doubled over neutral wells]
CCN(c1ccccc1)c1nc(Cl)nc2c1cnn2C 28.8%
COc1ccc(-c2ccc(=O)n(CC(=O)NC3CCc4ccccc43)n2)cc1OC (stereo not drawn) 20.7% [at 11 µM, 100% = signal doubled over neutral wells]
COCc1ccc(C(=O)NC2CCSc3ccccc32)cc1 (stereo not drawn) -17.7%
CCCc1cc(=O)oc2cc(C)cc(OCC(=O)Nc3ccc(S(N)(=O)=O)cc3)c12 24.1% [at 1.2 µM, 100% = signal doubled over neutral wells]
Cn1c(=O)c(=O)n(C)c2cc(S(=O)(=O)N3CCN(c4ccc(F)cc4)CC3)ccc21 -17.9% [at 0.046 µM, 100% = signal doubled over neutral wells]
CSc1ccc2nnc(-c3cccc(F)c3)n2n1 16.4%
COc1cccc(-c2cc(C(F)(F)F)nc(-n3cncn3)n2)c1 -20.7%
CCN(Cc1ccncc1)C(=O)c1cccc(S(=O)(=O)N2CCCCC2)c1 -18% [at 1.2 µM, 100% = signal doubled over neutral wells]
CC(C)CC#Cc1ccc([C@H]2[C@H]3CN(C(=O)c4cnccn4)CC(=O)N3[C@H]2CO)cc1 35.4% [at 0.015 µM, 100% = signal doubled over neutral wells]
COc1ccccc1CNC(=O)CCS(=O)(=O)Cc1ccc(C)cc1 -17.3%
Cc1ccc(NC2c3ncccc3C(=O)N2C2CCCCC2)cc1 (stereo not drawn) 28.1%
COc1ccc(-c2nnc(-c3cccs3)o2)cc1OC 29.4%
COc1ccc(C2=Nn3c(nnc3-c3ccccc3OC)SC2)cc1OCC1CC1 -35.7%
COc1ccc(C(O)c2nccc3cc(OC)c(OC)cc23)cc1OC (stereo not drawn) 44.3% [at 3.8 µM, 100% = signal doubled over neutral wells]
COc1ccc(C2=Nn3c(nnc3-c3ccccc3OC)SC2)cc1OC1CCOC1 (stereo not drawn) 43.3% [at 1.2 µM, 100% = signal doubled over neutral wells]
COc1ccc(CO/N=C/c2c(C)[nH]c(=O)[nH]c2=O)cc1 16.7%
COC(=O)C1C(=O)NC(SC)=C(C#N)C1c1ccccc1 (stereo not drawn) -22.6% [at 0.015 µM, 100% = signal doubled over neutral wells]
O=C1N(c2ccccc2)c2ccccc2[C@]12C[C@H](O)CO2 -20.7% [at 0.135 µM, 100% = signal doubled over neutral wells]
O=C(COc1ccc(Cl)cc1)NCCS(=O)(=O)N1CCN(c2ccccc2F)CC1 -18.1% [at 0.135 µM, 100% = signal doubled over neutral wells]
COc1ccc(OC)c(C2=Nn3c(nnc3-c3ccncc3)SC2)c1 12.7%
CC[C@@H]1CC2=C(C(=O)OC(C)(C)O2)[C@H](c2ccc(F)cc2)O1 23.8% [at 3.8 µM, 100% = signal doubled over neutral wells]
C[C@@H]1O[C@H](C2CCCC2)CC2=C1C(=O)OC(C)(C)O2 18% [at 1.2 µM, 100% = signal doubled over neutral wells]
C=CCNc1nc(Cl)nc(Nc2ccc(OC)cc2)n1 50.7%
CCOc1cc(/C=C(\CC(=O)O)c2nc3ccccc3s2)ccc1OC -15% [at 0.005 µM, 100% = signal doubled over neutral wells]
c1ccc(-c2ccccc2OCCN2CCCCC2)cc1 -15.6% [at 0.015 µM, 100% = signal doubled over neutral wells]
C/C=C1\COC(C(=O)NCc2ccccc2)(C(F)(F)F)C=C1C=C1CCCCC1 (stereo not drawn) -27% [at 11 µM, 100% = signal doubled over neutral wells]
COc1cc(OC)c2c(-c3ccccc3)cc(C3CCCCC3)nc2c1 -18.2% [at 0.046 µM, 100% = signal doubled over neutral wells]
